± gives the standard error. In all, about 1,300 sequences were measured (“fluorescence a.u.”: median about 420, highest 2% from about 1,100 on). Only a selection was taken, and the highest values are over-represented in it overall.
molecular target: terminal deoxynucleotidyl transferase (calf thymus) (UniProt P06526); test: TdT poly-dT extension signal (Cy3 hybridisation fluorescence, uncapped minus capped) (fluorescence a.u.); higher = more efficient initiation of TdT extension; conditions: initiator chemistry: 2'-O-methyl-RNA, free 3'-OH (5'-tethered via HEG linker)
Protocol: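 All mono- to pentamer 2'-O-methyl-RNA initiators were made by photolithographic in situ synthesis (3'-NPPOC amidites, reverse direction, free 3'-OH) on glass on a hexaethylene glycol linker. Each was made in uncapped and DMTr-dT-capped versions, about 11 replicates each. Arrays were extended with calf thymus TdT (0.2 U/uL), 100 uM dTTP and 0.25 mM CoCl2 for 120 min at 37 C, hybridised with an rA18-Cy3 probe and scanned at 532 nm. The value is the mean uncapped minus the mean capped signal. IDs are written 3'->5' and are reversed to 5'->3'; all nucleotides are 2'-OMe.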

Chain of terminal deoxynucleotidyl transferase (calf thymus) (P06526 whole entry): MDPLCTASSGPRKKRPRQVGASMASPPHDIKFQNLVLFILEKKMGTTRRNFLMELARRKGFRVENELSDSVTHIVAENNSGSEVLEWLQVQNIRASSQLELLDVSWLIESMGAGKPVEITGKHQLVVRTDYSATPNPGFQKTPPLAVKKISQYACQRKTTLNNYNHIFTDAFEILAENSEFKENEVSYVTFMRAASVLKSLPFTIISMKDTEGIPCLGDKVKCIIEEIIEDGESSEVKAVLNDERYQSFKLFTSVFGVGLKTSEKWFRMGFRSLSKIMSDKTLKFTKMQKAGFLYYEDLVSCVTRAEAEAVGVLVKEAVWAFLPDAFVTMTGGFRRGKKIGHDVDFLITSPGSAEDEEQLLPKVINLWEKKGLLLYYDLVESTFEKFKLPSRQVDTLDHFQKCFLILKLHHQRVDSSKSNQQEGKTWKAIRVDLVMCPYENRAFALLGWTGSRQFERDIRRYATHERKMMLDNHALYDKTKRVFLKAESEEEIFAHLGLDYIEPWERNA

| Sequence | TdT poly-dT extension signal |
| --- | --- |
| AAAGU | 535 ± 51 |
| UUAC | 418 ± 28 |
| UGUGC | 1360 ± 95 |
| GAAGC | 1060 ± 81 |
| AAAG | 538 ± 32 |
| ACCAC | 681 ± 58 |
| AGAGA | 827 ± 77 |
| CGUGC | 1220 ± 81 |
| UUUCA | 224 ± 24 |
| GGGCA | 291 ± 26 |
| CGCUG | 264 ± 25 |
| CGUAU | 326 ± 32 |
| CCCCG | 227 ± 18 |
| GGUAG | 272 ± 28 |
| UGUG | 149 ± 15 |
| GAAA | 879 ± 110 |
| AGUU | 341 ± 23 |
| ACAUC | 447 ± 23 |
| AUCAG | 458 ± 47 |
| UAGGG | 313 ± 21 |
| UAAG | 401 ± 44 |
| UGUGA | 362 ± 29 |
| CUCAG | 488 ± 37 |
| CACUG | 276 ± 22 |
| AUUCC | 377 ± 21 |
| GCAAA | 1260 ± 170 |

| Sequence | TdT poly-dT extension signal |
| --- | --- |
| AACAG | 567 ± 34 |
| CCAG | 470 ± 39 |
| AGAA | 990 ± 120 |
| CAUGC | 1140 ± 140 |
| CUCC | 396 ± 35 |
| GACA | 349 ± 28 |
| UCCGC | 1090 ± 36 |
| AUGUG | 141 ± 13 |
| CGUG | 298 ± 26 |
| AAAGC | 1270 ± 67 |
| GGAG | 374 ± 20 |
| CAAAA | 1140 ± 66 |
| CGAGC | 1020 ± 61 |
| CAAGG | 388 ± 18 |
| ACAAG | 613 ± 60 |
| CGGCU | 341 ± 24 |
| CAAG | 600 ± 36 |
| GAAUU | 321 ± 24 |
| UAAAG | 531 ± 53 |
| CGCCG | 324 ± 46 |
| UCACC | 396 ± 31 |
| UUCGC | 1170 ± 79 |
| GCGC | 946 ± 73 |
| UCGAU | 402 ± 31 |
| CUCGU | 483 ± 44 |
| GGAC | 724 ± 120 |

| Sequence | TdT poly-dT extension signal |
| --- | --- |
| UUUCU | 226 ± 34 |
| GUAUG | 157 ± 12 |
| GUGAA | 729 ± 86 |
| CUAUA | 436 ± 37 |
| AAAAA | 1140 ± 80 |
| GGUA | 376 ± 23 |
| CACGG | 422 ± 55 |
| UCAGC | 1040 ± 72 |
| UCAGG | 384 ± 36 |
| ACCAG | 559 ± 61 |
| UAAGG | 350 ± 28 |
| CGUUU | 232 ± 14 |
| CAUG | 261 ± 26 |
| CAAGA | 858 ± 93 |
| AACCG | 293 ± 26 |
| UAACA | 312 ± 21 |
| GGGC | 1320 ± 130 |
| AGAGC | 1140 ± 83 |
| GAUUA | 366 ± 28 |
| AACUU | 369 ± 22 |
| GCGAA | 1000 ± 120 |
| AGUGC | 1230 ± 130 |
| CCAGA | 833 ± 99 |
| CCUA | 528 ± 39 |
| CCCGC | 1200 ± 97 |
| AUACG | 244 ± 16 |

| Sequence | TdT poly-dT extension signal |
| --- | --- |
| UUAUA | 375 ± 34 |
| UAAGC | 1190 ± 89 |
| CAGUA | 544 ± 58 |
| UACGC | 1190 ± 92 |
| GCUUG | 230 ± 30 |
| CGCU | 427 ± 65 |
| CAGCA | 560 ± 60 |
| CAUGG | 217 ± 15 |
| UUGCU | 326 ± 35 |
| UAGU | 371 ± 23 |
| CAAAU | 657 ± 54 |
| CGUCA | 307 ± 18 |
| AUUGG | 176 ± 11 |
| GACGC | 1120 ± 110 |
| CAAGC | 1300 ± 67 |
| CCUU | 343 ± 26 |
| CUCCG | 194 ± 14 |
| AGAG | 491 ± 39 |
| AAGGC | 1170 ± 40 |
| UCGCA | 463 ± 31 |
| AGGAU | 433 ± 28 |
| GAACG | 310 ± 29 |
| GCAAC | 935 ± 81 |
| UUCG | 159 ± 17 |
| GGCUA | 621 ± 50 |
| AAUAC | 583 ± 71 |

| Sequence | TdT poly-dT extension signal |
| --- | --- |
| GAAAA | 1340 ± 160 |
| CAAAG | 703 ± 58 |
| CACA | 425 ± 22 |
| UUAGG | 271 ± 26 |
| UCAUU | 329 ± 26 |
| AGGAG | 436 ± 25 |
| GCCG | 192 ± 16 |
| AUCAC | 729 ± 63 |
| GGUGU | 484 ± 37 |
| GUUG | 156 ± 11 |
| GACUU | 318 ± 22 |
| UUUAA | 472 ± 39 |
| CCAAC | 725 ± 53 |
| GUCUG | 218 ± 15 |
| GGGCG | 330 ± 32 |
| CAGUC | 521 ± 42 |
| CCCG | 312 ± 43 |
| AACUC | 504 ± 22 |
| GUAAU | 383 ± 30 |
| CCGGC | 929 ± 50 |
| UCACG | 290 ± 31 |
| AGUG | 231 ± 23 |
| CGUGA | 389 ± 45 |
| AAUUU | 252 ± 27 |
| UCAGA | 821 ± 37 |
| GCCAA | 696 ± 70 |

| Sequence | TdT poly-dT extension signal |
| --- | --- |
| UCGGU | 469 ± 22 |
| CAAA | 1010 ± 77 |
| GCAG | 492 ± 30 |
| GAAAC | 1000 ± 140 |
| AGGGC | 1120 ± 71 |
| AAAAG | 572 ± 40 |
| AAUG | 175 ± 23 |
| GGUG | 210 ± 18 |
| AAGG | 383 ± 41 |
| GCAA | 841 ± 41 |
| CUAGC | 785 ± 76 |
| UUGG | 177 ± 12 |
| ACAA | 1060 ± 140 |
| UUCAU | 442 ± 20 |
| UGGA | 586 ± 52 |
| GGCUU | 336 ± 21 |
| AUAGG | 266 ± 22 |
| GCGGG | 285 ± 16 |
| AAUAA | 788 ± 62 |
| CCUUC | 341 ± 33 |
| UGCGG | 324 ± 29 |
| AAUGC | 1140 ± 77 |
| ACCUA | 571 ± 34 |
| GAAAG | 560 ± 51 |
| UCGC | 1140 ± 90 |
| GGCAU | 577 ± 48 |

| Sequence | TdT poly-dT extension signal |
| --- | --- |
| GGCGG | 310 ± 26 |
| GCGGA | 554 ± 28 |
| GACCA | 345 ± 31 |
| CGGUU | 300 ± 22 |
| CCAA | 1060 ± 95 |
| AACUA | 675 ± 34 |
| CAGU | 512 ± 30 |
| GCCGG | 264 ± 21 |
| UACG | 231 ± 24 |
| CGAU | 429 ± 24 |
| UGCAA | 770 ± 77 |
| AAUGG | 219 ± 18 |
| AAUUA | 354 ± 22 |
| CCACC | 410 ± 37 |
| GAGGG | 362 ± 32 |
| CCUGG | 221 ± 18 |
| AAAA | 1010 ± 74 |
| GUAAC | 558 ± 40 |
| CCAAA | 1170 ± 64 |
| AUUAU | 330 ± 49 |
| GAUA | 432 ± 34 |
| UCGG | 302 ± 31 |
| CCAGC | 1240 ± 140 |
| AAGAU | 506 ± 39 |
| UUCGU | 500 ± 42 |
| CCCCC | 425 ± 34 |

| Sequence | TdT poly-dT extension signal |
| --- | --- |
| CAACA | 373 ± 34 |
| CGUAC | 482 ± 33 |
| AGUGG | 280 ± 18 |
| ACAAA | 1170 ± 100 |
| GGCUG | 287 ± 31 |
| UUUAC | 399 ± 22 |
| ACAGA | 899 ± 79 |
| CUGUC | 440 ± 40 |
| CCGCG | 351 ± 19 |
| UGAAA | 894 ± 54 |
| CAGC | 1170 ± 110 |
| AACGA | 620 ± 72 |
| UGGU | 453 ± 25 |
| CAGCU | 361 ± 26 |
| AAUGA | 403 ± 20 |
| UCGA | 592 ± 34 |
| GGUGC | 1450 ± 72 |
| CCCAU | 552 ± 28 |
| CAGGU | 493 ± 28 |
| ACUCG | 256 ± 14 |
| GGAGC | 1340 ± 130 |
| CUCUU | 266 ± 14 |
| CAGGC | 1060 ± 81 |
| GGGGG | 472 ± 39 |
| AAAU | 568 ± 46 |
| GCGCA | 351 ± 19 |

| Sequence | TdT poly-dT extension signal |
| --- | --- |
| GGUC | 489 ± 33 |
| CUUAC | 422 ± 38 |
| GUCUA | 477 ± 45 |
| UCGCU | 401 ± 25 |
| UUCGA | 389 ± 32 |
| CCUAG | 353 ± 33 |
| UAAAA | 1190 ± 120 |
| GAGGC | 1040 ± 84 |
| CAUGU | 374 ± 35 |
| CGGAG | 465 ± 66 |
| AGCGA | 556 ± 38 |
| AUUC | 339 ± 23 |
| UCUG | 199 ± 16 |
| CAUU | 293 ± 19 |
| CGGGC | 1070 ± 81 |
| CACAU | 469 ± 23 |
| UAAA | 764 ± 51 |
| GCCAG | 491 ± 83 |

From the supplement of paper PMC8291772
